iPSC survival up = enhancers of single-cell hiPSC survival, primary screen, ATPlite luminescence. 100% = ROCK inhibitor wells, 0% = DMSO. survival enhancement, % at 20 µM. 0.044% of 360,000 active. AID 602274, 2012; in the data active means survival enhancement above about 18%;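 further: cells exposed to compounds for 16 hours before the ATP read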
Yeast superoxide = reduction of superoxide in aged yeast, primary screen, HTS. S. cerevisiae aged cells, superoxide DHE fluorescence; stronger effect = lower value. superoxide response (% of plate mean), % at 10 µM. 0.18% of 330,000 active. AID 2690, 2010;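 active means superoxide response under a set limit, about three screen SD below normal, cut at about 65% in these data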;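 further: yeast aged for seven days with compound at 30 °C before DHE staining; 100% = average MFI of all compound-treated wells on the plate with controls excluded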
V-ATPase pH = regulators of yeast V-ATPase proton pumping, primary screen, pHLuorin cytosolic pH fluorescence; S. cerevisiae; 0.37% of 350,000 active; response, % at 10 µM; AID 504577, 2011; in the data active means response mostly above about 7.3%, no sharp cut-off; inactive means mostly below about 5.4%; further: actives read high
CTSL1 counter = Fasciola hepatica cathepsin L1 inhibitors, primary screen, counter-screen for PFM18AAP inhibitor project, biochemical, QFRET, fluorogenic peptide substrate | recombinant F. hepatica cathepsin L1, Z-Leu-Arg-MCA fluorescence | inhibition, % at 5.96 µM | 0.49% of 300,000 active;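 active means inhibition above the mean of all tested compounds plus 3 SD, set per screening campaign, cut at about 17% in these data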;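 further: 0% = plate median of test compound wells and 100% = 1 µM Z-Phe-Ala-diazomethylketone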
CR mimetic CP = superoxide lowering in aged yeast cells, confirmation, cherry picked compounds | shares compounds with Yeast superoxide | S. cerevisiae aging, superoxide DHE fluorescence; stronger effect = lower value | superoxide response (% of plate), % at 10 µM | 1% of 850 active | AID 434994, 2010;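 active means superoxide signal below 65% of the plate average of sample wells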;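 further: cells aged with compound for 7 days at 30 degrees C before staining; 100% equals mean DHE fluorescence of all compound wells on the plate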
DHE counter = DHE quenching or ROS scavenging interference in aged yeast, artefact control for yeast caloric restriction mimetic project, S. cerevisiae BY4741, flow cytometry; shares compounds with Yeast superoxide; DHE fluorescence; stronger effect = lower value; fluorescence response, % at 10 µM; 850 tested, under 10 active; AID 435000, 2010;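 active means fluorescence response below 15%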;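 further: percent of the mean fluorescence averaged over all compound wells on the plate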
V-ATPase pH SP = yeast V-ATPase proton pumping modulators, confirmation, S. cerevisiae, pH-sensitive GFP, second cherry-pick | S. cerevisiae pHLuorin cytosolic pH, V-ATPase proton transport | 2% of 980 active | AID 602197, 2012 | shares compounds with V-ATPase pH | response, % at 10 µM; in the data active means response above about 24%;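 further: plate controls were vehicle wells for no effect and positive control wells for full effect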
An asterisk follows results filed as active; . = no result shown; ! = a repeat was not active. The list is not random: actives were taken first. Their share in the collection is about 1%.

SMILES	iPSC survival up	Yeast superoxide	V-ATPase pH	CTSL1 counter	CR mimetic CP	DHE counter	others
O=C(Nc1ccccc1)c1c(O)[nH]c(=O)[nH]c1=O	3	98	0	-1	.	.
O=C(Nc1ccccc1)c1c(O)[nH]c(=S)[nH]c1=O	-2	104	13*	7	.	.	V-ATPase pH SP=-1
C[C@]12CC(=O)CC1CCC1C2CC[C@@]2(C)C1CC[C@@H]2O (some centres not stated)	0	72	-1	0	.	.
C[C@]12CCC3C(CC[C@H]4C[C@@H](O)CC[C@]34C)C1C[C@@H](O)[C@]2(C)O (some centres not stated)	8	103	4	.	100	91
C[C@]12CCC3C(CC[C@H]4C[C@@H](O)CC[C@]34C)[C@H]1CC[C@H]2O (some centres not stated)	1	78	1	.	97	101
CCCCCCC(=O)N/N=C/c1c(O)n(C(C)CC)c(=S)[nH]c1=O (configuration not stated)	1	107	-1	3	.	.
COc1cc2c(cc1OC)C(C(=O)NC(C)C)C1CCCCN1C2=O (configuration not stated)	0	82	0	6	.	.
C[C@]12CCC(=O)CC1CCC1C2CC[C@]2(C)C(OC(=O)CCC(=O)O)CCC12 (some centres not stated)	0	64*	0	4	80	92
[N-]=[N+]=NCCN1CCC(O)CCC1=O (configuration not stated)	0	93	26*	-1	.	.	V-ATPase pH SP=-1
CC(=O)Nc1cc(C(=O)N2CCC3(CC2)OCCO3)ccc1S(=O)(=O)c1ccc(Cl)cc1	1	98	8.8*	0	.	.	V-ATPase pH SP=7
C[C@]12CCC3C(CC[C@@H]4C[C@H](O)CC[C@]34C)C1CCC2=O (some centres not stated)	-4	64*	6	.	82	92
CC[N+](CC)(CC)CCCOC(=O)C(O)(c1ccccc1)C1CCCCC1 (configuration not stated)	2	110	1	3	.	.
Cc1cc(C(=O)C[N+]23CCN(CC2)CC3)c(C)n1-c1ccc(Br)cc1	3	83	9.2*	-3	.	.	V-ATPase pH SP=0
COc1c(C)cc(C(=O)C2CCCN(Cc3cccc(C)n3)C2)cc1C (configuration not stated)	-2	94	9.2*	-2	.	.	V-ATPase pH SP=-6
C[C@]12CCC3C(CC[C@@H]4CC(=O)CC[C@]34C)C1CC[C@@H]2O (some centres not stated)	2	54*	3	.	84	92
C[C@]12CCC3[C@@H](CC[C@H]4C[C@@H](O)CC[C@]34C)C1CCC2=O (some centres not stated)	0	81	2	-1	.	.
CC(=O)Nc1cc(C(=O)N2CCC3(CC2)OCCO3)ccc1S(=O)(=O)c1ccc(C)cc1	2	98	1	6	.	.
CCn1c(O)c(/C(C)=N/N2CCCCC2c2cccnc2)c(=O)[nH]c1=S (configuration not stated)	-2	105	7	4	.	.
Clc1ccccc1CN1CCN(c2cccc3[nH]ccc23)CC1	-1	93	-2	5	.	.
CCOP(=O)(C(NC(=O)c1ccccc1Cl)=C(Cl)Cl)c1ccccc1 (configuration not stated)	-2	97	2	-1	.	.
Cc1sc2ncnc(N3CCC(C(=O)Nc4ccc(C#N)c(Cl)c4)CC3)c2c1C	0	102	3	2	.	.
O=C(CCl)Nc1nccs1	0	99	6	9	.	.
C[C@]12CC[C@H](O)CC1C(=O)CC1C2CC[C@@]2(C)C1CC[C@@H]2O (some centres not stated)	-2	79	-2	.	92	102
C[C@]12CCC3C(CC[C@H]4C[C@@H](O)CC[C@]34C)C1CC[C@@]2(O)C(F)(F)F (some centres not stated)	-1	97	.	.	105	105
CC12CCC(=O)C=C1CCC1C2CCC2(C)C1CCC2(O)CC#N (configuration not stated)	3	.	12*	.	.	.	V-ATPase pH SP=3
SMILES	iPSC survival up	Yeast superoxide	V-ATPase pH	CTSL1 counter	CR mimetic CP	DHE counter	others
Cc1ccc(C2(O)CCN3CCCCC32)cc1 (configuration not stated)	1	88	12*	-1	.	.	V-ATPase pH SP=0
C[C@]12CC[C@H](O)C[C@H]1CC[C@@H]1[C@@H]2CC[C@]2(C)C(=O)CC[C@@H]12	3	48*	-1	.	78	118
CCN(CC)c1ccc(N=Cc2c(O)n(-c3ccccc3)c(=O)[nH]c2=O)cc1	0	103	2	1	.	.
Nc1c2c(nc3ccccc13)CCN(Cc1ccccc1)C2	0	94	-3	2	.	.
Nc1cc2nc3ccccc3nc2cc1N	0	41*	1	0	68	89
CC12CCC(=O)CC1CCC1C2C(=O)CC2(C)C1CCC2(C)O (configuration not stated)	-2	.	2	.	.	.
CN(C)CC#CCC(O)(c1ccccc1)C1CCCC1 (configuration not stated)	0	94	0	-2	.	.
COC(=O)[C@@H]1N=C(c2ccc(OC)cc2)O[C@]12C(=O)N(Cc1ccc(OC)cc1)c1ccccc12	0	.	.	.	.	.
C[C@]12CCC3C(CC[C@H]4C[C@@H](O)CC[C@]34C)C1C[C@@H](N)[C@@H]2O (some centres not stated)	2	93	-1	.	103	98
C[C@]12CC[C@@H](O)C[C@@H]1CC[C@@H]1[C@@H]2CC[C@]2(C)[C@@H](O)CC[C@@H]12	1	80	8	-1	.	.
CN(C)CC#CCn1c2ccccc2c2ccccc21	0	115	1	1	103	90
C#C[C@]1(O)[C@H](O)CC2C3CC[C@H]4C[C@@H](O)CC[C@]4(C)C3CC[C@@]21C (some centres not stated)	2	94	.	.	98	96
Cc1cc(Oc2ccc(C(F)(F)F)cc2[N+](=O)[O-])c2c3c(c(=O)oc2c1)CCCC3	-3	92	-1	-1	.	.
Cc1cc(/C=C2\C(=O)NC(=O)N(c3ccc(Br)cc3)C2=O)c(C)n1-c1cc(C(=O)O)cc(C(=O)O)c1	0	116	3	4	.	.
CCN(CC)c1ccc(N=Cc2c(O)n(Cc3ccccc3)c(=O)[nH]c2=O)cc1	0	104	46*!	2	.	.	V-ATPase pH SP=-41
C[C@]12CCC(=O)C[C@@H]1CC[C@@H]1[C@@H]2CC[C@]2(C)[C@@H](O)CC[C@@H]12	3	54*	-1	.	78	100

Source: PubChem BioAssay
